# This is a sample that favours compounds with a hit; in the whole collection about 7.3% have one here.
# Rab9 prom act = activates the Rab9 promoter; 2.8% of 320,000 active; Potency, µM (doses to about 9.22 µM), without a hit: at the top dose activation, negative = inhibition, most hits filed as activators; AID 485297; Huh7 Rab9 promoter-luciferase reporter, luminescence, 24 h; note: % of control where 0% means no effect; nearly all actives have a fitted effect of over 60% in size
#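 Huh7 cells stably carrying a Rab9 promoter-luciferase reporter, 1500 cells per well in OP-MEM I with 10% FBS, treated with compound 24 hours at 37C. Luciferase activity read by luminescence after 10 minutes with Amplite reagent.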
# ELG1 genotoxic = genotoxicity induction in ELG1-luciferase HEK293T cells; HEK293T ELG1-luciferase reporter, luminescence, 16 h; 1.3% of 330,000 active; Potency, µM (series often up to 46 µM), without a hit: top-dose activity change, positive = activation, usual class: activators; note: % of control where 0% means no effect; nearly all actives have a fitted effect of over 60% in size
#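 Genotoxic stress is detected as increased luminescence from luciferase-tagged ELG1 in HEK293T cells, measured with ONE-Glo after a 16 hr treatment at 37 °C.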
# SMN2 splice up = SMN2 splice variant enhancement. HEK293 SMN2-luciferase splicing reporter, luminescence, 30-36 h. Potency, µM (series often up to 46.1 µM), inactives show at the highest dose activity change, positive = activation, most hits filed as activators. 2.8% of 210,000 active; note: % of control where 0% means no effect; nearly all actives have a fitted effect of over 55% in size
#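 HEK293 cells carry an SMN2 […]–luciferase reporter in which exon 7 inclusion puts luciferase in frame. Cells were plated 10-12 h before compound addition, then incubated 30-36 h at 37C. ONE-Glo luminescence was read; sodium butyrate at 4.5 mM final served as control.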
# Luc counter = Kinase-Glo luciferase inhibition (counter-screen) | Q27757 | Kinase-Glo luciferase, ATP luminescence, 8 min | Potency, µM (top dose mostly 38.3 µM), for inactives: at the top dose activity change, negative = inhibition, hits mostly inhibitors | 0.28% of 200,000 active | AID 1379; note: % is set by controls: 0 for no effect and ±100 for the full control effect; nearly all actives have a fitted effect of over 60% in size
#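 Light output from Kinase-Glo luciferase with luciferin and 10 uM ATP in 50 mM imidazole pH 7.2, KCl, MgCl2, Tween 20, BSA; compound pin-delivered, 8-min ambient incubation, then luminescence read.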
# NPC1 prom act = activators of NPC1 promoter; Huh7 NPC1 promoter luciferase reporter, 24 h; 2.4% of 320,000 active; Potency, µM (highest dose often 9.22 µM), inactives show at the highest dose activation, most hits filed as activators; note: % of control where 0% means no effect; nearly all actives have a fitted effect of over 60% in size
#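 Huh7 reporter cells (NPC1 promoter driving luciferase) are dosed with compound for 24 h at 37 °C, 5% CO2; luciferase detection reagent is then added and luminescence measured after 10 min at ambient temperature.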
# FLuc counter = counter-screen for miR-21 project: firefly luciferase inhibitors or activators; P08659; purified FLuc, Km substrates, luminescence inhibition; Potency, µM (series often up to 57.5 µM), inactives show at the highest dose activity change, negative = inhibition, actives largely listed as inhibitors; 6.9% of 360,000 active; AID 588342;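 note: plate controls were vehicle for no effect and reference inhibitor for full effect; nearly all actives have a fitted effect of over 55% in size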
# Target sequence (P08659 whole entry, looked up): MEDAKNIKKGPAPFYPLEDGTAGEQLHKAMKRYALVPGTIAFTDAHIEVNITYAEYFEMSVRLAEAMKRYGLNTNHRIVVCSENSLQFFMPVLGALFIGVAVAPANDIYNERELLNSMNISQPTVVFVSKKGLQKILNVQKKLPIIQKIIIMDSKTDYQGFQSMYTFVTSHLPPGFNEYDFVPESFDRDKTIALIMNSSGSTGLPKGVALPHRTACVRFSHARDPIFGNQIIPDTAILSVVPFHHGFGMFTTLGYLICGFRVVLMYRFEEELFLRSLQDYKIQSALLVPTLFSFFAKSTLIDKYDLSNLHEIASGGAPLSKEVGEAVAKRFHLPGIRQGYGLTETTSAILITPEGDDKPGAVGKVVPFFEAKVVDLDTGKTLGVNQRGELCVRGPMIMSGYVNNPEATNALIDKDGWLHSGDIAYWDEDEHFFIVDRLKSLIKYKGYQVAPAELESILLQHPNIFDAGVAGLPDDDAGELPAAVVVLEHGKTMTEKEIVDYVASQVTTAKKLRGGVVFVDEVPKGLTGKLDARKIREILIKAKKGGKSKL
#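 Purified P. pyralis luciferase (10nM final) with 10uM D-luciferin and 10uM ATP (Km levels) in 50mM Tris acetate pH 7.5, 10mM Mg acetate, 0.01% Tween-20, 0.05% BSA; qHTS 6-point titration, ~60 µM downward; luminescence read.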
# An asterisk follows results filed as active; ? = inconclusive; . = no result shown; [ ] = remark or other dose. Calls come from the whole dose curve; as a rule, active = well fitted curve in the direction sought with a large enough effect; inconclusive = small, poorly fitted or top-dose-only effect, or another doubt; inactive = no such curve, though single readings can be large; an effect the other way counts as inactive or inconclusive. Potency is the fitted concentration of half-maximal effect.
SMILES,Rab9 prom act,ELG1 genotoxic,SMN2 splice up,Luc counter,NPC1 prom act,FLuc counter
O=C(CSc1nnc(-c2ccccc2)o1)NCC1CCCCC1,8%,-5%,-12%,-2%,-2%,-7%
C(=C\c1ccc2ccccc2n1)/c1ccccc1,0.5µM*,?,.,.,2.8µM*,0.076µM*
C/C(=N\OC(=O)c1ccccc1F)c1nccs1,3%,1%,-14%,-29%,4%,1.3µM*
CC1=NN(c2ccc(Br)cc2)C(=O)/C1=C/c1cccs1,28%,-3%,-22%,0%,25%,7.6µM*
COc1ccc(N2CCN(C(=O)c3cccc(NC4=NC5CS(=O)(=O)CC5S4)c3)CC2)cc1 (stereo not drawn),-5%,-1%,.,.,3%,3%
CC1CCN(C(=O)c2cc3ccccc3o2)CC1,?,13µM*,?,-6%,?,19µM*
Cc1ccc(C(=O)O/N=C(\N)c2ccc(C(F)(F)F)cn2)cc1,-5%,15%,.,.,2%,2.1µM*
CCCc1cc2c(=O)c(-c3ccc4c(c3)OCCO4)c(C)oc2cc1OS(C)(=O)=O,2%,-9%,-74%,6%,-1%,-7%
C/C(=N\NC(=O)c1ccccn1)C12CC3CC(CC(C3)C1)C2,?,10%,9%,2%,29%,15µM*
Cc1cccc2[nH]c(-c3ccc(NC(=O)c4ccco4)cc3)nc12,1µM*,?,14µM*,?,2.2µM*,4.8µM*
CC(=O)c1sc(NC(=O)c2ccc(C(C)(C)C)cc2)nc1C,1.6µM*,?,.,-3%,1.6µM*,1.3µM*
O=c1[nH]c(SCc2n[nH]c(=S)n2-c2ccccc2)nc2ccccc12,1%,0%,2%,2%,-4%,3%[2.3 µM]
COc1ccccc1Cn1c(C(C)C)nc2ccccc21,-8%,-11%,.,.,-3%,2%
Cc1cccc(OCCn2c(-c3ccc(Cl)cc3)nc3ccccc3c2=O)c1,.,.,-12%,.,.,-5%
COc1ccc(OC)c(C(=O)c2coc3ccc(OC(C)=O)cc23)c1,4%,0%,1%,-1%,1%,-17%
Cc1cc(N2CCOCC2)n2ncc(-c3ccccc3Cl)c2n1,2.5µM*,9.2µM*,.,.,2.5µM*,2.7µM*
c1ccc2[nH]c(-c3ccnc4ccccc34)nc2c1,3.5µM*,?,?,0%,?,24µM*
CN(C)c1ccc(-c2nc3cnccn3c2Nc2ccc3c(c2)OCCO3)cc1,?,18%,.,.,?,11µM*
Nc1nnc(N2CCCCC2)s1,3%,1%,-19%,-7%,-3%,12%
COc1ccc(/C=N/S(=O)(=O)c2cccs2)cc1,-2%,-3%,-12%,-6%,0%,-1%
O=C(O)c1cc(Br)ccn1,0%,0%,-52%,12%,-2%,6%
CC(C)NC(=O)CC(=O)N/N=C/c1c(F)cccc1Cl,-2%,-1%,-7%,-3%,-5%,-10%
CCCc1cc2c(=O)c(-c3ccc4c(c3)OCCO4)coc2cc1OC(=O)c1ccco1,1.6µM*,18%,?,-5%,1.3µM*,5.4µM*
Cn1c(SCC(=O)c2ccccc2)nnc1-c1cccc(N)c1,?,?,17%,13%,25%,24µM*
CC(/C=N/NC(=O)c1ccc(Cn2cc([N+](=O)[O-])cn2)o1)=C\c1ccccc1,4%[1.84 µM],12%,.,.,?,2.4µM*
CC(C)(C)OC(=O)N/N=C/c1c[nH]c2ccccc12,25%,15%,.,-11%,22%,9.5µM*
O=C(C[C@H]1C(=O)N(C2CCCCC2)C[C@@H]1Cc1ccccc1)Nc1ccccc1,-1%,-6%,.,.,-1%,0%

# Screening results deposited in PubChem by National Center for Advancing Translational Sciences (NCATS).
